# Source: PubChem
# Most compounds without a hit are left out; they make up all but 6.7% or so of the library.
# C diff HTS – inhibitors of Clostridium difficile growth | Clostridium difficile clinical isolate growth, OD600, 24 h; active compounds read low | growth activity, negative = inhibition, % at 16 µg/mL (by protocol) | 86,000 compounds, 0.25% hits | AID 1259249;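 active means mean growth activity at or below -80% and every replicate also at or below -80%; inconclusive means mean at or below -80% but some replicate above -80%; inactive means mean growth activity above -80%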
# T cruzi growth-1 – inhibitors of T. cruzi proliferation; T. cruzi beta-gal in NIH3T3, GalScreen luminescence, 90 h; inhibition, % at 8.34 µM; 77,000 compounds, 5.9% hits;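 active means mean inhibition above about 93%, with at least 55% of replicates each passing it, limit read from the data, passing the limit was not always enough; inconclusive means only one of those two conditions holds; inactive means neither condition holds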
# Pf Dd2 inh – blocks growth of Plasmodium falciparum Dd2 parasites; P. falciparum Dd2 growth, SYBR Green, 72 h; active compounds read low; activity change, % at 10 µM; 94,000 compounds, 2.3% hits; in the data active means activity change below about -80%; inconclusive means no clear call, values can overlap the other calls
# T cruzi growth-2 – blocks T. cruzi growth in NIH3T3 host cells; shares compounds with T cruzi growth-1; T. cruzi beta-gal in NIH3T3, GalScreen luminescence, 90 h; inhibition, % at 8.35 µM; 5,600 compounds, 72% hits; AID 651739;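 active means mean replicate inhibition above about 95% and at least 55% of replicates individually reaching it, limit read from the data; inconclusive means only one of the two criteria is met; inactive means neither criterion is met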
# T cruzi growth-3 – inhibitors of T. cruzi proliferation. shares compounds with T cruzi growth-1. inhibition, % at 2.09 µM. T. cruzi beta-gal in NIH3T3, GalScreen luminescence, 90 h. AID 651740. 5,600 compounds, 21% hits;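 active means mean inhibition above about 95%, with at least 55% of replicates also reaching it, limit read from the data; inconclusive means meets just one of the two conditions; inactive means meets neither condition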
# 3T3 cytotox – NIH/3T3 (mouse) viability loss. NIH/3T3 viability, CellTiter-Glo ATP luminescence, 90 h. AID 651742. shares compounds with T cruzi growth-1. 5,600 compounds, 14% hits. cytotoxicity (signal decrease), % at 8.35 µM;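 active means mean signal decrease across replicates above about 35% based on untreated-well scatter, with enough replicates individually passing, limit read from the data; inconclusive means no rule stated though some were filed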
# NIH3T3 tox 2 – kills mouse NIH/3T3 fibroblasts | shares compounds with T cruzi growth-1 | NIH/3T3 viability, CellTiter-Glo ATP luminescence, 90 h | inhibition, % at 24.9 µM | 5,600 compounds, 56% hits | AID 651744;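 active means mean loss of cell viability signal at or above a set limit, and enough replicates individually reaching it; inconclusive means meets only the mean limit or only the replicate share; inactive means meets neither condition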
# Hits are given with their value; i = inactive; ? = inconclusive; nt = no result shown.
SMILES,C diff HTS,T cruzi growth-1,Pf Dd2 inh,T cruzi growth-2,T cruzi growth-3,3T3 cytotox,NIH3T3 tox 2
CCCC#Cc1ccc([C@H]2[C@@H](CO)N3CCCCN(S(=O)(=O)c4ccccc4C)C[C@@H]23)cc1,i,108,i,100,i,i,i
COc1ccc2c3c([nH]c2c1)[C@H](CO)N(C(=O)C1CC1)CC31CCN(Cc2nccs2)CC1,i,nt,i,nt,nt,nt,nt
COc1cccc(-c2ccc3c(c2)O[C@@H](CN(C)Cc2cccnc2)[C@H](C)CN([C@H](C)CO)S3(=O)=O)c1,i,111.7,i,?,i,55.6,103.8
O=C(NC1CCCC1)[C@H]1[C@H](CO)[C@H]2Cn3c(ccc(-c4ccc(F)cc4)c3=O)[C@@H]1N2Cc1cocn1,i,i,i,nt,nt,nt,nt
C[C@@H]1CN([C@@H](C)CO)C(=O)Cc2cc(NC(=O)C3CC3)ccc2O[C@H]1CN(C)Cc1ccc(Cl)c(Cl)c1,i,124.1,i,97.7,i,39.5,105.5
CCCNC(=O)C[C@H]1C[C@@H]2c3cc(NC(=O)NC4CCCCC4)ccc3O[C@@H]2[C@@H](CO)O1,i,i,i,nt,nt,nt,nt
COc1ccccc1NC(=O)N[C@H]1CC[C@@H](CC(=O)N[C@H](C)c2ccccc2)O[C@@H]1CO,nt,i,i,nt,nt,nt,nt
COc1cccc(CNC(=O)C[C@@H]2C=C[C@H](NC(=O)C3CCC3)[C@@H](CO)O2)c1,nt,i,i,nt,nt,nt,nt
C[C@H]1CCCCO[C@H](CN(C)Cc2ccc(C(F)(F)F)cc2)[C@@H](C)CN([C@@H](C)CO)C(=O)c2cc(NS(=O)(=O)c3cccs3)ccc2O1,i,113.2,i,97.8,107.2,i,103.2
C[C@@H]1CN([C@H](C)CO)C(=O)CCCn2cc(nn2)CO[C@@H]1CN(C)C(=O)Nc1ccc(N2CCN(C)CC2)cc1,i,i,i,nt,nt,nt,nt
CC(C)C#Cc1ccc([C@H]2[C@H]3CN(C(=O)c4ccc5c(c4)OCO5)CC(=O)N3[C@H]2CO)cc1,i,nt,i,nt,nt,nt,nt
C[C@@H]1CCCCO[C@@H](CN(C)Cc2ccc(Cl)c(Cl)c2)[C@@H](C)CN([C@@H](C)CO)C(=O)c2cc(NC(=O)CCC(F)(F)F)ccc2O1,i,i,i,nt,nt,nt,nt
C/C=C/c1ccc([C@H]2[C@@H](C#N)N(c3nc(CC)cs3)[C@H]2CO)cc1,i,109,i,103,111,i,?
CC(C)CC#Cc1ccc2c(c1)O[C@H](CN(C)C(=O)c1cccnc1)[C@H](C)CN([C@@H](C)CO)S2(=O)=O,i,i,i,nt,nt,nt,nt
C[C@@H]1CN([C@@H](C)CO)C(=O)c2c(c3ccccc3n2C)-c2ccccc2CO[C@@H]1CN(C)C(=O)N[C@H](C)c1ccccc1,i,i,i,nt,nt,nt,nt
C[C@@H]1CN([C@H](C)CO)C(=O)c2ccccc2-c2ccccc2CO[C@@H]1CN(C)C(=O)Nc1cccc(Cl)c1Cl,i,nt,i,nt,nt,nt,nt
CC(C)CC#Cc1ccc2c(c1)O[C@H](CN(C)C(=O)c1cccc(F)c1)[C@H](C)CN([C@@H](C)CO)S2(=O)=O,i,120,i,104,106,i,104
C[C@@H]1CCCCO[C@@H](CN(C)Cc2ccccc2)[C@H](C)CN([C@H](C)CO)C(=O)c2cc(NC(=O)Nc3ccc4c(c3)OCO4)ccc2O1,i,i,i,nt,nt,nt,nt
C[C@@H]1CN([C@H](C)CO)C(=O)c2cc(NC(=O)Nc3ccc(F)cc3)ccc2O[C@@H](C)CCCCO[C@@H]1CN(C)Cc1ccc(Cl)c(Cl)c1,nt,101,i,96,105,i,i
COc1ccc(CN(C)C[C@H]2OCCCC[C@H](C)Oc3ccc(NC(=O)Nc4cccc5ccccc45)cc3C(=O)N([C@@H](C)CO)C[C@H]2C)cc1,i,?,?,106,i,i,?
C[C@H](CO)N1C[C@H](C)[C@@H](CN(C)CC2CC2)OCCCC[C@H](C)Oc2ccc(NC(=O)Nc3ccc(F)cc3)cc2C1=O,i,i,nt,nt,nt,nt,nt
CC=Cc1ccc2n(c1=O)C[C@@H]1[C@@H](CO)[C@H](C(=O)NCC3CC3)N(CCC(F)(F)F)[C@H]21 (mixture of isomers),i,111,i,i,i,i,i
C[C@@H]1CCCCO[C@@H](CN(C)C(=O)NC2CCCCC2)[C@H](C)CN([C@H](C)CO)C(=O)c2cc(NC(=O)Nc3ccc4c(c3)OCO4)ccc2O1,i,104.7,i,104.7,i,i,i
CN(C)CC(=O)Nc1ccc2c(c1)[C@H]1C[C@H](CC(=O)N3CCOCC3)O[C@H](CO)[C@H]1O2,i,i,i,nt,nt,nt,nt
N#C[C@H]1[C@H](c2ccccc2)[C@H](CO)N1S(=O)(=O)c1ccc(F)cc1,i,i,i,nt,nt,nt,nt
O=C(C[C@@H]1C=C[C@@H](NC(=O)Nc2ccccc2F)[C@H](CO)O1)NCc1ccccc1,i,nt,i,nt,nt,nt,nt
